# Several values for one entry are separate records, joined by “and”; a condition that tells them apart may be missing. Equal entries are not always repeated. Structures can show the parent of a compound that is named as a salt.
# Tested on: K562
# Experiment: cell viability relative to vehicle control; higher = less cytotoxic
# Conditions: 10 µM; SRSF2 genotype: SRSF2 P95H/wt
# Method in brief: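 CRISPR-edited SRSF2 P95 mutant and isogenic wild-type clones of four leukaemia lines were screened against Selleck bioactive, kinase and epigenetic probe libraries, with identity-inconsistent compounds removed. Compounds were acoustically dispensed into 384-well plates at a single 10 µM dose, with 2000 cells in 50 µL medium per well. After 48 h, supernatant was removed and CellTiter-Glo luminescence was read. Viability was expressed as percent of the on-plate DMSO vehicle control, analysed in Genedata Screener.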
row,Compound,cell viability
1,CCN(Cc1ccncc1)C(=O)C(CO)c1ccccc1 (centres undefined) [Tropicamide],102% and 103%
2,CN(C)C1CCN(C(=O)c2ccc(NC(=O)Nc3ccc(-c4nc(N5CCOCC5)nc(N5CCOCC5)n4)cc3)cc2)CC1,34.1% and 32.1%
3,COc1cc2nc(N3CCN(C(=O)c4ccco4)CC3)nc(N)c2cc1OC [Prazosin HCl],99.9% and 102%
4,O=C(c1cccc(Br)c1)N1CCC(N2CCCC2)CC1,105% and 98.6%
5,CC(=O)Oc1ccc2c(c1)Oc1cc(OC(C)=O)ccc1C21OC(=O)c2cc(C(=O)ON3C(=O)CCC3=O)ccc21.CC(=O)Oc1ccc2c(c1)Oc1cc(OC(C)=O)ccc1C21OC(=O)c2ccc(C(=O)ON3C(=O)CCC3=O)cc21,90.8% and 93.8%
6,CC1(C)S[C@@H]2[C@H](NC(=O)Cc3ccccc3)C(=O)N2[C@H]1C(=O)O [Penicillin G Sodium],100% and 92%
7,CCOc1cc2ncc(C#N)c(Nc3ccc(F)c(Cl)c3)c2cc1NC(=O)/C=C/CN(C)C [Pelitinib (EKB-569)],9.19% and 1.6%
8,CC(C)=CCC[C@](C)(O[C@@H]1O[C@H](CO)[C@@H](O)[C@H](O)[C@H]1O)[C@H]1CC[C@]2(C)[C@@H]1[C@H](O)C[C@@H]1[C@@]3(C)CC[C@H](O)C(C)(C)[C@@H]3[C@@H](O[C@@H]3O[C@H](CO)[C@@H](O)[C@H](O)[C@H]3O[C@@H]3O[C@@H](C)[C@H](O)[C@@H](O)[C@H]3O)C[C@]12C [Ginsenoside Re],103% and 101%
9,C[C@H](CCC(=O)O)[C@H]1CC[C@H]2[C@@H]3[C@@H](O)C[C@@H]4C[C@H](O)CC[C@]4(C)[C@H]3CC[C@]12C [Ursodiol (Actigal Urso)],95.3% and 97.4%

# Source: the supplement of paper PMC10981050
